Reference: PubChem BioAssay (Tox21)
“And” between values parts separate entries of the source, which are not always exact repeats. Equal entries are not always repeated. Results filed as inconclusive are left out. Where a call stands in place of a potency, no number is given. A structure can be active in one record and inactive in another. The source made the active and inactive calls. Unless noted, calls follow the shape of the full dose curve.

Tests used:
[1] = Nuclear factor erythroid 2-related factor 2/antioxidant responsive element (Nrf2/ARE) small molecule agonists: qHTS cell viability counter screen in human keratinocytes (AID 1919968; active = well fitted curve in the direction sought with a large enough effect in the repeat runs; an effect the other way counts as inactive or inconclusive; also: nearly all actives have a fitted effect of over 55% in size; also: potency is read from the fitted curve at half-maximal effect)
Method in brief: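 Viability counter-screen: KeratinoSens reporter cells, DMSO-delivered compounds, 23 h at 37 C, CellTiter-Fluor fluorescence.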

[2] = target: Gonadotropin-releasing hormone receptor (Homo sapiens) (UniProt P30968); assay: Human gonadotropin-releasing hormone receptor (GnRHR) small molecule agonists, calcium flux assay in GnRHR-HEK293 cells (AID 1920063); also: nearly all actives have a fitted effect of over 35% in size
Method in brief: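 Tox21-format agonist screen using human GnRHR-expressing HEK293 cells and a fluorescent calcium dye; kinetic 3-min fluorescence reading after compound addition, 15-point concentration series run in triplicate.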

[3] = target: KiSS-1 receptor (Homo sapiens) (UniProt Q969F8); assay: Human kisspeptin (KISS1R) small molecule agonists, calcium flux assay in KISS1R-HEK293 cells (AID 1920064; active = well fitted curve in the direction sought with a large enough effect in the repeat runs; an effect the other way counts as inactive or inconclusive)
Method in brief: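 Intracellular calcium mobilization in KISS1R-HEK293 cells was recorded by fluorescence (Ex/Em 480/540) for 3 min following compound addition to cells pre-loaded 1 h with calcium dye.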

[4] = G protein-coupled receptor (GPCR) small molecule agonists, calcium flux assay: HEK293 wild type cell line counter screen (AID 1920065)
Method in brief: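 In this agonist-mode screen, ATP is the positive control and DMSO the vehicle. Cells grow 18 h before a 1 h dye incubation at 37 C; signal is taken at Ex/Em 480/540 over 3 min.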

[5] = p53 small molecule agonists, cell-based qHTS assay with human liver microsomes (AID 1963577);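 also: p53 response element beta-lactamase reporter cells with liver microsomes plus NADPH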
Method in brief: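 p53RE-bla cells; 5 h settle, 37 C/5% CO2; cpd + HLM 0.5 mg/mL + NADPH 0.5 mg/mL (final); 16 h 37 C; LiveBLAzer 2 h RT dark; fluorescence readout.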

[6] = p53 small molecule agonists, cell-based qHTS assay with rat liver microsomes (AID 1963578)
Method in brief: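 Rat liver microsome activation: microsomes 0.5 mg/mL, NADPH 0.5 mg/mL final; p53RE-bla cells, 16 h 37 C; LiveBLAzer readout, 2 h RT dark.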

[7] = p53 small molecule agonists, cell-based qHTS assay with human liver microsomes: qHTS cell viability counter screen (AID 1963579); also: nearly all actives have a fitted effect of over 45% in size
Method in brief: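 Luminescent CellTiter-Glo read-out, 30 min at room temperature, gauged cytotoxicity in p53RE-bla cells exposed 16 h at 37 C to DMSO-dissolved compounds with metabolic activation by human liver microsomes and NADPH, each 0.5 mg/mL final.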

[8] = p53 small molecule agonists, cell-based qHTS assay with rat liver microsomes: qHTS cell viability counter screen (AID 1963580); also: nearly all actives have a fitted effect of over 45% in size
Method in brief: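 p53RE-bla HCT-116 cells (4,000/well) rested 5 h at 37 C, then given Tox21 compounds in DMSO with rat liver microsomes (0.5 mg/mL final) plus NADPH (0.5 mg/mL final) for 16 h at 37 C. Viability read by CellTiter-Glo luminescence after 30 min at room temperature.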

[9] = p53 small molecule agonists, cell-based qHTS assay: qHTS cell viability counter screen (AID 1963581); also: nearly all actives have a fitted effect of over 45% in size
Method in brief: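 Compounds are pinned onto HCT-116 p53RE-bla cells and left 16 h at 37 C. Following the reporter FRET read, ATP is quantified by CellTiter-Glo luminescence after 30 min at room temperature.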

[10] = p53 small molecule agonists, cell-based qHTS assay (AID 1963582; active = well fitted activation curve with a large enough effect in the signal ratio in the repeat runs, not every such curve was filed as active; the % refers to the signal ratio)
Method in brief: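 Agonist activity was scored from beta-lactamase FRET fluorescence in p53RE-bla cells treated 16 h at 37 C with compounds in DMSO, substrate incubation being 2 h at room temperature.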

[11] = target: 5-hydroxytryptamine receptor 2A (Homo sapiens) (UniProt P28223); assay: 5-hydroxytryptamine receptor 2A (HTR2A) small molecule antagonists, cell-based qHTS assay (AID 1963586); also: nearly all actives have a fitted effect of over 45% in size; also: potency is read from the fitted curve at half-maximal effect
Method in brief: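 Antagonist-mode intracellular calcium assay: DOI (4 nM) added after 5 min compound pre-incubation at room temperature to dye-loaded HTR2A-CHO cells. Fluorescence followed for 3 min, sampled every second.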

[12] = target: 5-hydroxytryptamine receptor 2A (Homo sapiens) (UniProt P28223); assay: 5-hydroxytryptamine receptor 2A (HTR2A) small molecule agonists, cell-based qHTS assay (AID 1963587); also: nearly all actives have a fitted effect of over 30% in size; also: potency is read from the fitted curve at half-maximal effect
Method in brief: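 HTR2A-CHO cells, plated 18 h at 37 C/5% CO2, dye-loaded 1 h at 37 C; compounds in DMSO added by pin tool (agonist mode). Intracellular calcium flux read as kinetic fluorescence on FDSS over 2 min at 1 s intervals.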

[13] = target: Muscarinic acetylcholine receptor M1 (Homo sapiens) (UniProt P11229); assay: Cholinergic receptor muscarinic 1 (CHRM1) small molecule antagonists, cell-based qHTS assay (AID 1963588); also: nearly all actives have a fitted effect of over 40% in size; also: potency is read from the fitted curve at half-maximal effect
Method in brief: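 CHRM1-CHO calcium-flux assay, antagonist mode. Cells were seeded 18 h, dye-loaded 1 h at 37 C and given compound for 5 min at RT, then acetylcholine was added at 50nM. FDSS fluorescence was read 3 min; 15 concentrations, three runs.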

[14] = target: Muscarinic acetylcholine receptor M1 (Homo sapiens) (UniProt P11229); assay: Cholinergic receptor muscarinic 1 (CHRM1) small molecule agonists, cell-based qHTS assay (AID 1963589); also: nearly all actives have a fitted effect of over 35% in size
Method in brief: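 Stable CHRM1-CHO cells (human receptor) were incubated 18 h, dye-loaded for 1 h at 37 C and exposed to test compounds for agonist activity, with calcium-dependent fluorescence followed kinetically.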

[15] = cAMP Responsive Elements (CRE) small molecule agonists, cell-based qHTS assay (AID 1963590)
Method in brief: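 FRET-based beta-lactamase readout (LiveBLAzer B/G, 2 h RT) quantified CRE activation in HEK 293T CRE-bla cells after 3 h treatment with DMSO-dissolved compounds.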

[16] = cAMP Responsive Elements (CRE) small molecule antagonists, cell-based qHTS assay (AID 1963591; active = well fitted inhibition curve with a large enough effect in the signal ratio in the repeat runs, not every such curve was filed as active; the % refers to the signal ratio)
Method in brief: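 qHTS in CRE-bla HEK 293T cells: compound in DMSO, then 0.25 uM NKH477 (final), 3 h at 37 °C/5% CO2; beta-lactamase FRET read-out after 2 h substrate incubation.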

[17] = target: Beta-2 adrenergic receptor (Homo sapiens) (UniProt P07550); assay: Adrenergic beta2 receptor (ADRB2) small molecule antagonists, cell-based qHTS assay (AID 1963592); also: nearly all actives have a fitted effect of over 50% in size; also: potency is read from the fitted curve at half-maximal effect
Method in brief: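 Cells (CHO, stable ADRB2 overexpression) incubated 18-20hr at 37C; compounds added from DMSO; agonist mix (1nM isoproterenol, 100uM IBMX, 25uM Ro-20-1724) added; 0.5hr RT; d2-cAMP and anti-cAMP-cryptate added; 1hr RT; 665/615 nm read.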

[18] = target: D(2) dopamine receptor (Homo sapiens) (UniProt P14416); assay: Dopamine D2 receptor (DRD2) small molecule agonists, cell-based qHTS assay (AID 1963594); also: nearly all actives have a fitted effect of over 35% in size; also: potency is read from the fitted curve at half-maximal effect
Method in brief: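 HEK293 cells stably expressing DRD2 were cultured 24 h at 37 C, then given Ro20-1724 (0.1 mM final) and compounds for 10 min at room temperature. NKH477 (200nM) was then added for 30 min. cAMP was read by HTRF.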

[19] = target: D(2) dopamine receptor (Homo sapiens) (UniProt P14416); assay: Dopamine D2 receptor (DRD2) small molecule antagonists, cell-based qHTS assay (AID 1963595; active = well fitted inhibition curve with a large enough effect in the signal ratio in the repeat runs, with a control signal flat; the % refers to the signal ratio)
Method in brief: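 HEK293 cells stably expressing DRD2 were preincubated with 0.1 mM Ro20-1724, then with compound for 10 min at room temperature. Cells were stimulated with 200 nM NKH477 plus 12 nM quinpirole for 30 min, and cAMP was read by HTRF.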

[20] = target: Beta-2 adrenergic receptor (Homo sapiens) (UniProt P07550); assay: Adrenergic beta2 receptor (ADRB2) small molecule agonists, cell-based qHTS assay (AID 1963593);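 also: CHO cells stably overexpressing human ADRB2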
Method in brief: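 CHO cells stably over-expressing ADRB2 were plated overnight at 37C, then dosed with compounds plus a stimulation mix containing 100uM IBMX and 25uM Ro-20-1724 for 0.5hr at room temperature. cAMP was measured by HTRF competition, 1hr.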

Sequence of Beta-2 adrenergic receptor (Homo sapiens) (P07550 whole entry, looked up): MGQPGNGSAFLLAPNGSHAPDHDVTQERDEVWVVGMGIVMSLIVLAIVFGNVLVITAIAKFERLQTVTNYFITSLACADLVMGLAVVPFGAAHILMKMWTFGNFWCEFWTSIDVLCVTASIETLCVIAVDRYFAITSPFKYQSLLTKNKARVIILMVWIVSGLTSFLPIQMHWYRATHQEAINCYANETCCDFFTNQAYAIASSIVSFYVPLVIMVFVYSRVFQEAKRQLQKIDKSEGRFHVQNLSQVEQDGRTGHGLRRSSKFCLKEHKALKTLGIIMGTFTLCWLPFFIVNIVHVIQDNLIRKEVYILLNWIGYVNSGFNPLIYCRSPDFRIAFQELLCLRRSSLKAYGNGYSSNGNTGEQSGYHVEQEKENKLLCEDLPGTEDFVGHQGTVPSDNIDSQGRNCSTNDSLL
Sequence of 5-hydroxytryptamine receptor 2A (Homo sapiens) (P28223 whole entry, looked up): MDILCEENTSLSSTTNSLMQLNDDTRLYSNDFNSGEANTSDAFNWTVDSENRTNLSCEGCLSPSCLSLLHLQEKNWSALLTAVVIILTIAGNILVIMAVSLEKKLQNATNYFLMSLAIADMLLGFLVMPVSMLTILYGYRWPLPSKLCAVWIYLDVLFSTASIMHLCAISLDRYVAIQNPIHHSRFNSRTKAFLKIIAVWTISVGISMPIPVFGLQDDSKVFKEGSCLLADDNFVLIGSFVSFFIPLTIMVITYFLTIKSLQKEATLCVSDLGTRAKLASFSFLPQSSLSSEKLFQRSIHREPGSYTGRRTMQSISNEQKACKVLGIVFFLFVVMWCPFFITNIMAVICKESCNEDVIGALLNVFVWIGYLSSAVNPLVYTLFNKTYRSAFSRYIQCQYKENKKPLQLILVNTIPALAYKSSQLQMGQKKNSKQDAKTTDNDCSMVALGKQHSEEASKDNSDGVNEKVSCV
Sequence of D(2) dopamine receptor (Homo sapiens) (P14416 whole entry, looked up): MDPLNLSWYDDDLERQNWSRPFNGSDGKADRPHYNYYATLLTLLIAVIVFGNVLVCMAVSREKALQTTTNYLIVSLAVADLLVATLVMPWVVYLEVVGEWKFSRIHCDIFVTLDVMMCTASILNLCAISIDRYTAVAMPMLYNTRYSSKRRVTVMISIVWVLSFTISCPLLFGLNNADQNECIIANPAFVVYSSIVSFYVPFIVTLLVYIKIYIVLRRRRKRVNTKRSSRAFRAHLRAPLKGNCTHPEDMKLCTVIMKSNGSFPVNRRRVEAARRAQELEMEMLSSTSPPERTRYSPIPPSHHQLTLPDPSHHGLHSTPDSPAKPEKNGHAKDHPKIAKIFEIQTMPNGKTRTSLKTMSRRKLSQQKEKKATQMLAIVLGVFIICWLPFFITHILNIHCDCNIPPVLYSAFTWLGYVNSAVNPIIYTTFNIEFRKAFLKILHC
Sequence of KiSS-1 receptor (Homo sapiens) (Q969F8 whole entry, looked up): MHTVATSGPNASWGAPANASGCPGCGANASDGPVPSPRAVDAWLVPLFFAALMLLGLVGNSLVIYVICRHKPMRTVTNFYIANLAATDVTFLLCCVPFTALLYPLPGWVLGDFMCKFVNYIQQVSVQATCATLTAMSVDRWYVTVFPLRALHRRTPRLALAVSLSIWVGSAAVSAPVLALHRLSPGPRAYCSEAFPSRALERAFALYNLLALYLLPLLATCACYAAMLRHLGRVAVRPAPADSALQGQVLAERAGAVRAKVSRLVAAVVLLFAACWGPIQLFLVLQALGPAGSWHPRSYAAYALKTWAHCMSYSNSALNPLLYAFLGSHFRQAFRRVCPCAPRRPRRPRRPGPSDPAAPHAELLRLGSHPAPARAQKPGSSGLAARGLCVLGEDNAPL
Sequence of Muscarinic acetylcholine receptor M1 (Homo sapiens) (P11229 whole entry, looked up): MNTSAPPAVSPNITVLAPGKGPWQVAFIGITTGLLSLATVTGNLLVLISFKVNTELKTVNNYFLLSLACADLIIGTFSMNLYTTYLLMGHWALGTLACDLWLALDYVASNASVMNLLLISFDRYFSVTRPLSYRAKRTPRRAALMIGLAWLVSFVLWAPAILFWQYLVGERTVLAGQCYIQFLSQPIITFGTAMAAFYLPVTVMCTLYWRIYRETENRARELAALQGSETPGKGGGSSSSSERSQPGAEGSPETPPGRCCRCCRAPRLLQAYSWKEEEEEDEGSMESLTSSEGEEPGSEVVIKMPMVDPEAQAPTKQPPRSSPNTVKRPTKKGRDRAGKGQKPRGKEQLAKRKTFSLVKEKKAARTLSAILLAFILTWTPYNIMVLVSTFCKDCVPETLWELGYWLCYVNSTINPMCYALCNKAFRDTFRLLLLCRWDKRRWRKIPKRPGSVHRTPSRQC
Sequence of Gonadotropin-releasing hormone receptor (Homo sapiens) (P30968 whole entry, looked up): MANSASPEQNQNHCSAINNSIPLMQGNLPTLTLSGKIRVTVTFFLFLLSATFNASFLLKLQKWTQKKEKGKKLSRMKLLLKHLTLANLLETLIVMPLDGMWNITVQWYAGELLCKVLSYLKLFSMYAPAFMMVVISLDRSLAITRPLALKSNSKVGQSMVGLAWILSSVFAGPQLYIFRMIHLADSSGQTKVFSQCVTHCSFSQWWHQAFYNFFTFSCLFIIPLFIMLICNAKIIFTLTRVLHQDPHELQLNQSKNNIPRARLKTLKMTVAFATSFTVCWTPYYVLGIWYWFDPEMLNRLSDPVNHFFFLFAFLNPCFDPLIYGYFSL

SMILES | Potency [1] | Potency [2] | Potency [3] | Potency [4] | Potency [5] | Potency [6] | Potency [7] | Potency [8] | Potency [9] | Potency [10] | Potency [11] | Potency [12] | Potency [13] | Potency [14] | Potency [15] | Potency [16] | Potency [17] | Potency [18] | Potency [19] | Potency [20]
CN1C(CCl)Nc2cc(Cl)c(S(N)(=O)=O)cc2S1(=O)=O (stereo unspecified) | inactive | inactive | inactive | inactive | inactive | inactive | inactive | inactive | inactive | inactive | inactive | inactive | inactive | inactive | inactive | inactive | inactive | inactive | inactive | –
OC1CCCCCCCCCCC1 | inactive | inactive | inactive | inactive | inactive | inactive | inactive | inactive | inactive | inactive | inactive | 6.23 µM (active) | inactive | inactive | inactive | inactive | inactive | inactive | inactive | –
NCc1ccc(S(N)(=O)=O)cc1 | inactive | inactive | inactive | inactive | inactive | inactive | inactive | inactive | inactive | inactive | inactive | inactive | inactive | inactive | inactive | inactive | inactive | inactive | inactive | inactive
CN1CCCC1 | inactive | inactive | inactive | inactive | inactive | inactive | inactive | inactive | inactive | inactive | inactive | inactive | inactive | inactive | inactive | inactive | inactive | – | inactive | inactive
CNCCS(=O)(=O)O | inactive | inactive | inactive | inactive | inactive | inactive | inactive | inactive | inactive | inactive | inactive | inactive | inactive | inactive | inactive | inactive | inactive | inactive | – | inactive
C1=COCCC1 | inactive | inactive | inactive | inactive | inactive | inactive | inactive | inactive | inactive | inactive | inactive | inactive | inactive | inactive | inactive | inactive | inactive | inactive | inactive | –
C=C1[C@H]2CC[C@@H]3[C@H]2C(C)(C)CCC[C@]13C | inactive | – | – | inactive | inactive | inactive | inactive | inactive | inactive | inactive | inactive | inactive | inactive | inactive | inactive | inactive | inactive | inactive | inactive | inactive
COC(=O)c1ccccc1C(=O)c1ccc(OCCN2CCCCC2)cc1 | inactive | inactive | inactive | inactive | inactive | inactive | inactive | inactive | inactive | inactive | inactive | inactive | 36.5 nM (active) | inactive | inactive | inactive | inactive | inactive | inactive | –
Cc1ccc(C)o1 | inactive | inactive | inactive | inactive | inactive | inactive | inactive | inactive | inactive | inactive | inactive | inactive | inactive | inactive | inactive | inactive | inactive | inactive | inactive | –
O=c1[nH]c2cc(C(F)(F)F)c(N3CCOCC3)cc2n(CP(=O)(O)O)c1=O | inactive | inactive | inactive | inactive | inactive | inactive | inactive | inactive | inactive | inactive | inactive | inactive | inactive | inactive | inactive | inactive | inactive | 29.8 µM (active) | inactive | inactive
O=C(O)CCS | inactive | inactive | inactive | inactive | inactive | inactive | inactive | inactive | inactive | inactive | 3.41 µM (active) | inactive | inactive | inactive | inactive | inactive | inactive | inactive | inactive | inactive
CC(C)CC(C)(O)C#CC(C)(O)CC(C)C (stereo unspecified) | inactive | inactive | inactive | inactive | inactive | inactive | inactive | inactive | inactive | inactive | inactive | inactive | inactive | inactive | inactive | inactive | 59.9 µM (active) and inactive | inactive | inactive | –
CN1CCc2cccc3c2[C@H]1Cc1ccc(O)c(O)c1-3 | 30.9 µM (active) and 22.8 µM (active) | inactive | inactive | inactive | inactive | inactive | inactive | inactive | inactive | inactive | 1.51 µM (active) and inactive | inactive | inactive | inactive | inactive | inactive | – | – | – | –
